According to PubChem BioAssay (Tox21):
Records with an inconclusive call do not appear. Calls of active or inactive are those of the source. The call rests on the fitted dose curve; in most records, active means well fitted cell-killing curve with a large enough effect in the repeat runs; inconclusive means weak or mixed curves; inactive means flat fitted curve, though single readings scatter.
On the % scale 0 is the no-effect control and ±100 the full control effect.

Test: qHTS RealTime-Glo MT Cell Viability Assay in HepG2 cells - 8 hour (AID 1224873); further: nearly all actives have a fitted effect of over 55% in size
Settings: RealTime-Glo luminescence; series mostly up to 76.8 µM
Excerpt: National Center for Advancing Translational Sciences [NCATS]
NIH Chemical Genomics Center [NCGC]
U.S. Environmental Protection Agency [EPA]
National Institutes of Environmental Health Sciences [NIEHS]
National Toxicology Program [NTP]
U.S. Food and Drug Administration [FDA]
Measure of cell viability is critical in the cell-base assay. Analysis of cell viability is necessary for the characterization of cell responses to cytotoxic drugs and environmental stress. A RealTime-Glo MT Cell Viability Assay to monitor cell viability in real time of continues cell culture during 40 hours of compound treatment was used to screen Tox21 10K library compounds in HepG2 cells. The RealTime-Glo MT Cell Viability Assay is a nonlytic, homogeneous, bioluminescent method to measure cell viability in real time using a simple, plate-based method. The assay involves adding NanoLuc luciferase and a cell-permeant prosubstrate to cells in culture. Viable cells reduce the proprietary prosubstrate to generate a substrate for NanoLuc luciferase. This substrate diffuses from cells into the surrounding culture medium, where it is rapidly used by the NanoLuc Enzyme to produce a luminescent signal. The signal correlates with the number of viable cells, making the assay well suited for cytotoxicity studies.
Tox21 Assay Protocol Summary:
The mixture of HepG2 cell suspension and reagents were dispensed at 600cells/6 ul/well in 1536-well tissue culture treated black solid bottom plates using a Multidrop dispenser. After the assay plates were incubated at a 37 C/5% CO2 incubator for 5 hours, 23 nL of compounds dissolved in DMSO, positive and negative controls was transferred to the assay plate by a pintool work station. The plates were incubated at 37 C for 40 hours. The luminescence intensity were measured at 0h, 8h, 16h, 24h, 32h and 40h time points using ViewLux plate reader during compound treatment.
With `CCCCCCCCCC(C)=O` the outcome was “inactive”. With `O=C(c1ccc(O)cc1)c1ccc(O)c(O)c1O` the outcome was “inactive”. With `CCC(C)NC(N)=O` (stereo not given) the outcome was “inactive”. For `CC(C)=O`, the outcome was “inactive”. In the case of `Brc1ccc(-c2ccccc2)cc1`, the outcome is reported as “inactive”. For `CCOCCOCCOCC`, the outcome was “inactive”. In the case of `CN1CCN(CC(=O)N2c3ccccc3C(=O)Nc3cccnc32)CC1`, the viability change, negative = cytotoxic is reported as 0.562% [at 6.97 µM] (inactive). With `FC(F)(F)c1ccccc1-n1ccnc1` the outcome was “inactive”. With `CC(=O)OC(C)OC(=O)C(C)c1ccc(-c2ccccc2)c(F)c1` (stereo not given) the outcome was “inactive”. With `CC(C)NCC(O)COc1cccc2[nH]ccc12` (stereo not given) the outcome was “inactive”. For `O=C(OCC(O)CO)c1ccccc1Nc1ccnc2c(C(F)(F)F)cccc12` (stereo not given), the outcome was “inactive”. For `NCCS`, the outcome was “inactive”. With `O=C1CC(c2ccc(Cl)cc2)CC(=O)N1` the outcome was “inactive”. With `O=C1c2ccccc2C(=O)C1c1ccccc1` the outcome was “inactive”. For `CCC(C)(CCC(C)C)C(=O)O` (stereo not given), the outcome was “inactive”. With `COc1cc(NS(=O)(=O)c2ccc(N)cc2)nc(OC)n1` the outcome was “inactive”. In the case of `C[C@@H]1O[C@@H](O[C@@H]2[C@@H](O)[C@H](OCCc3ccc(O)c(O)c3)O[C@H](CO[C@@H]3O[C@H](CO)[C@@H](O)[C@H](O)[C@H]3O)[C@H]2OC(=O)/C=C/c2ccc(O)c(O)c2)[C@H](O)[C@H](O)[C@H]1O`, the outcome is reported as “inactive”. In the case of `C[C@@H](O)[C@H]1C(=O)N2C(C(=O)O)=C(SCCN=CN)C[C@H]12`, the outcome is reported as “inactive”. With `C=CC(OCC)OCC` the outcome was “inactive”. In the case of `O=C1c2cccc3c2[C@H](CCC3)CN1[C@@H]1CN2CCC1CC2`, the outcome is reported as “inactive”. In the case of `NC(CO)C(=O)NNCc1ccc(O)c(O)c1O` (stereo not given), the outcome is reported as “inactive”. For `CC(C)C(=O)OCCc1ccccc1`, the outcome was “inactive”. With `CCC(C=O)CC` the outcome was “inactive”. For `C[C@H](CCC(=O)O)[C@H]1CC[C@H]2[C@@H]3C(=O)C[C@@H]4CC(=O)CC[C@]4(C)[C@H]3CC(=O)[C@]12C`, the outcome was “inactive”. With `CC(C)(C)c1cc(CCC(=O)NN)cc(C(C)(C)C)c1O` the outcome was “inactive”. For `O=C(CS(=O)Cc1ccco1)NC/C=C\COc1cc(CN2CCCCC2)ccn1` (stereo not given), the outcome was “inactive”. In the case of `O=C(OCc1ccccc1)C(=O)OCc1ccccc1`, the outcome is reported as “inactive”. In the case of `C=C(C)C1CCC(C)(O)CC1` (stereo not given), the outcome is reported as “inactive”. With `CC(=O)Nc1cccc(C)c1` the outcome was “inactive”. With `COC(=O)c1ccccc1C(=O)c1ccc(OCCN2CCCCC2)cc1` the outcome was “inactive”. In the case of `CCCCCCN`, the outcome is reported as “inactive”. In the case of `CCCN1C[C@H](CSC)C[C@@H]2c3cccc4[nH]cc(c34)C[C@H]21`, the outcome is reported as “inactive”. For `CC1=CCC(C(C)C)=CC1`, the outcome was “inactive”. For `NNc1nnc(NN)c2ccccc12`, the outcome was “inactive”. In the case of `CC(C)C[C@H](NC(=O)CNC(=O)[C@H](Cc1ccc(O)cc1)NC(=O)[C@H](CO)NC(=O)[C@H](Cc1c[nH]c2ccccc12)NC(=O)[C@H](Cc1cnc[nH]1)NC(=O)[C@@H]1CCC(=O)N1)C(=O)N[C@@H](CCCN=C(N)N)C(=O)N1CCC[C@H]1C(=O)NCC(N)=O` (stereo in doubt), the outcome is reported as “inactive”. For `O=C(NCCN1CCOCC1)c1ccc(Cl)cc1`, the outcome was “inactive”. For `CNS(=O)(=O)CCc1ccc2[nH]cc(C3CCN(C)CC3)c2c1`, the outcome was “inactive”. In the case of `C=C(C)C(=O)OCc1ccccc1`, the outcome is reported as “inactive”. With `Cc1c(I)c(=O)n(-c2ccccc2)n1C` the outcome was “inactive”. For `CC(C)(C)OC(=O)c1ccc(O)cc1`, the outcome was “inactive”.
